The values below come from PubChem BioAssay (EPA / NIEHS).

SMILES strings stand for the structures. Active and inactive are the calls of the source. The calls were made as follows: active = hit-call score of the fitted dose curve at least 0.9, where 1 is the maximum; inactive = score below 0.9.

Holding throughout (conditions): mRNA level, 48 h; actives raise or lower the signal
Read-out in assay [1]: Signal transducer and activator of transcription 3 (Homo sapiens) (UniProt P40763)
Put plainly: LTEA_HepaRG_STAT3: Life Technologies and Expression Analysis (LTEA) Assay for Signal transducer and activator of transcription (STAT3) using HepaRG (AID 2283529). Put shortly:
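Differentiated HepaRG cells, serum-free induction medium, dosed 48 h in duplicate, 8 half-log concentrations from 100 uM in 0.5% DMSO. STAT3 mRNA by qRT-PCR, normalised to ACTB, GAPDH, POLR2A; bidirectional fit versus DMSO.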

Read-out in assay [2]: solute carrier (SLCO1B1), SLCO1B1 (gene 10599)
As to the kind of experiment: LTEA_HepaRG_SLCO1B1: Life Technologies and Expression Analysis (LTEA) Assay for solute carrier (SLCO1B1) using HepaRG (AID 2283530). Put shortly:
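Human HepaRG cultures treated for 48 h with an eight-concentration half-log series topping at 100 uM; SLCO1B1 measured by qRT-PCR and fitted bidirectionally relative to DMSO.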

Read-out in assay [3]: sulfotransferase 2A1 (SULT2A1), SULT2A1 (gene 6822)
Put plainly: LTEA_HepaRG_SULT2A1: Life Technologies and Expression Analysis (LTEA) Assay for sulfotransferase 2A1 (SULT2A1) using HepaRG (AID 2283531). In outline: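 Gene-expression endpoint in a human liver cell line: SULT2A1 mRNA change after 48 h chemical treatment, curves fitted in both directions relative to 0.5% DMSO vehicle. Concentrations spanned eight half-log steps from 100 uM.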

Read-out in assay [4]: Transforming Growth Factor (TGFA), TGFA (gene 7039)
Put plainly: LTEA_HepaRG_TGFA: Life Technologies and Expression Analysis (LTEA) Assay for Transforming Growth Factor (TGFA) using HepaRG (AID 2283532). Put shortly: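 Differentiated HepaRG cells exposed 48 hours in serum-free induction medium, 0.5% DMSO vehicle, 8-point half-log series from 100 uM, in duplicate. TGFA mRNA by TaqMan qRT-PCR, normalised to ACTB, GAPDH, POLR2A; bidirectional fit versus DMSO.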

Read-out in assay [5]: Transforming Growth Factor (TGFB1), TGFB1 (gene 7040)
As to the kind of experiment: LTEA_HepaRG_TGFB1: Life Technologies and Expression Analysis (LTEA) Assay for Transforming Growth Factor (TGFB1) Transporter using HepaRG (AID 2283533). In outline: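 Eight-point concentration-response (max 100 uM, half-log) in HepaRG under serum-free induction conditions, 48 h. TGFB1 mRNA by qRT-PCR, housekeeping-normalized.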

Read-out in assay [6]: TIMP1, TIMP1 (gene 7076)
As to the kind of experiment: LTEA_HepaRG_TIMP1: Life Technologies and Expression Analysis (LTEA) Assay for TIMP1 using HepaRG (AID 2283534).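 As to outcome: TaqMan qRT-PCR signal normalized to ACTB GAPDH and POLR2A housekeeping genes.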 In outline:
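TIMP1 induction or repression in HepaRG cells after 48 h chemical exposure (eight concentrations, highest 100 uM), assessed by normalized qRT-PCR with bidirectional fitting to DMSO controls.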

Read-out in assay [7]: Tumor necrosis factor receptor 1 (TNFRSF1A), TNFRSF1A (gene 7132)
Put plainly: LTEA_HepaRG_TNFRSF1A: Life Technologies and Expression Analysis (LTEA) Assay for Tumor necrosis factor receptor 1 (TNFRSF1A) using HepaRG (AID 2283535). In outline:
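Assay uses 48 h chemical treatment of differentiated HepaRG monolayers, tested in duplicate at eight concentrations from 100 uM downward in 0.5% DMSO. mRNA is normalized to ACTB, GAPDH and POLR2A, with induction or suppression fitted relative to vehicle.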

Read-out in assay [8]: Thyroid Hormone Responsive (THRSP), THRSP (gene 7069)
As to the kind of experiment: LTEA_HepaRG_THRSP: Life Technologies and Expression Analysis (LTEA) Assay for Thyroid Hormone Responsive (THRSP) using HepaRG (AID 2283536). In outline: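 Differentiated HepaRG cells treated 48 h in serum-free induction medium with 8 half-log concentrations up to 100 uM (0.5% DMSO), duplicates. THRSP mRNA by TaqMan qRT-PCR normalised to ACTB, GAPDH, POLR2A; bidirectional fit versus DMSO.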

Read-out in assay [9]: Cellular tumor antigen p53 (Homo sapiens) (UniProt P04637)
As to the kind of experiment: LTEA_HepaRG_TP53: Life Technologies and Expression Analysis (LTEA) Assay for Tumor Protein P53 (TP53) using HepaRG (AID 2283537). Put shortly: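 TP53 transcript measured by qRT-PCR, normalized to three housekeeping genes, after 48 h treatment of human HepaRG cultures with chemicals from 100 uM downward in half-log steps (0.5% DMSO vehicle, serum-free induction medium). Up- or down-regulation fitted against DMSO.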

Read-out in assay [10]: UDP glucuronosyltransferase (UGT1A1), UGT1A1 (gene 54658)
Put plainly: LTEA_HepaRG_UGT1A1: Life Technologies and Expression Analysis (LTEA) Assay for UDP glucuronosyltransferase (UGT1A1) using HepaRG (AID 2283538). In outline: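 Human liver HepaRG cultures receive test chemical for 48 h, up to 100 uM in 0.5% DMSO, with phenobarbital induction controls. UGT1A1 mRNA is measured by qRT-PCR and normalized to ACTB, GAPDH and POLR2A.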

Cellular tumor antigen p53 (Homo sapiens), sequence (P04637 whole entry, looked up): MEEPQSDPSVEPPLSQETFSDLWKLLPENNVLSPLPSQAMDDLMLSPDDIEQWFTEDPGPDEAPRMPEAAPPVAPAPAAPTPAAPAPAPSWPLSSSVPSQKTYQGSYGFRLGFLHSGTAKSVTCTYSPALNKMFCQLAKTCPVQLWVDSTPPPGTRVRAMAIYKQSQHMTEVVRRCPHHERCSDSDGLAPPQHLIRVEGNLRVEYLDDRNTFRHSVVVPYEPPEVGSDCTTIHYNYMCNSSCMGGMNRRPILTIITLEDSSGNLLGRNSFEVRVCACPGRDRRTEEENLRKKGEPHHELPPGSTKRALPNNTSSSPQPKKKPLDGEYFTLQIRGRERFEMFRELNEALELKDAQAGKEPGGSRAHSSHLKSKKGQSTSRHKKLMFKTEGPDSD
Signal transducer and activator of transcription 3 (Homo sapiens), sequence (P40763 whole entry, looked up): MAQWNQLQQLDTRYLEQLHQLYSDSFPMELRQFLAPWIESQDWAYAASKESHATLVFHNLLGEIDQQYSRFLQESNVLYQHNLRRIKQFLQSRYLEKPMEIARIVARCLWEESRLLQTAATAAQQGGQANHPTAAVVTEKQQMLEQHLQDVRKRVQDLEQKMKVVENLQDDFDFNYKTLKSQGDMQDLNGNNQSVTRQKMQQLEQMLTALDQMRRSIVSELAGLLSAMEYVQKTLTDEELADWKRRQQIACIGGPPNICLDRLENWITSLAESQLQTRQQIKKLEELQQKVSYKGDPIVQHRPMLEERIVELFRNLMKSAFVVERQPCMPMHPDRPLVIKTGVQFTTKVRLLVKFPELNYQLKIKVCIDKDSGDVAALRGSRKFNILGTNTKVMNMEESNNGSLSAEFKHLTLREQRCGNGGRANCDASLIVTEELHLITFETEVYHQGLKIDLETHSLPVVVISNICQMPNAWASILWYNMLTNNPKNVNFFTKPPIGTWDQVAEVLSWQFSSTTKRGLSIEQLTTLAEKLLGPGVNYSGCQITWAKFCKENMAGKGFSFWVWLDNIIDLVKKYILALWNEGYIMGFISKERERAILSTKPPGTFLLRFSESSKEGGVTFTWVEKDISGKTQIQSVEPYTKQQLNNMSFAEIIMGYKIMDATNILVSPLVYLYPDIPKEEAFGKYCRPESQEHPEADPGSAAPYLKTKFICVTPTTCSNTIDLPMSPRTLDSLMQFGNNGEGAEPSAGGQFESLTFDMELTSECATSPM

For the molecule `O=c1c(-c2ccc(O)cc2)coc2cc(O)ccc12`, the molecule was classed as inactive in assay [1], in assay [2], in assay [3], in assay [4], in assay [5] and in [6]. The molecule was classed as inactive in assay [7], in assay [8], in assay [9] and in assay [10].

The term AC50 denotes the concentration at which the activity in the assay is half-maximal. Take `c1ccc2cc3c(ccc4ccccc43)cc2c1`: the AC50 in [1] is 8.31 µM (active); in assay [2], 8.09 µM (active); in assay [3] it was 13.3 µM (active); in assay [6], 10.2 µM (active); in [8], 5.27 µM (active); in assay [10] it was 4.24 µM (active). In addition, the result in assay [4], in assay [5], in [7] and in assay [9] was inactive.

For the molecule `CN1CCC[C@H]1c1cccnc1`, the outcome in assay [1], in assay [2], in assay [3], in assay [4], in assay [5] and in assay [6] was inactive. For the same molecule, the call in assay [7], in assay [8] and in [10] was inactive.

With `Oc1cc2ccccc2c2ccccc12`, the molecule was classed as inactive in [1], in [2], in [3], in assay [4], in [5] and in assay [6]. Also, the molecule was called inactive in [7], in assay [8], in assay [9] and in assay [10].

Turning to `CCCCOCCO`, the outcome in [1], in [2], in [3], in assay [4], in [5] and in assay [6] was inactive. For the same molecule, the outcome in assay [7], in assay [8], in assay [9] and in assay [10] was inactive.

As to `CC(O)CO` (centres undefined), the call in assay [1], in [2], in assay [3], in assay [4], in assay [5] and in [6] was inactive. Also, the result in [7], in assay [8], in assay [9] and in [10] was inactive.

In the case of `CCc1nn(C2CCCCC2)c2cc(C3(C#N)CCC(C(=O)O)CC3)ccc12` (centres undefined), the outcome in [1] and in assay [7] was inactive. In addition, the AC50 in assay [2] is 56.2 µM (active); in [3], 80.4 µM (active); in assay [4], 65.5 µM (active); in [5] it was 33.2 µM (active); in [6], 33.8 µM (active); in assay [8] it was 79.3 µM (active). For the same molecule, the concentration at half-maximal activity (AC50) was 50 µM (active) in assay [9] and 11.8 µM (active) in assay [10].

As to `CN(C)C=O`, the outcome in assay [1], in assay [2], in assay [3], in assay [4], in [5] and in assay [6] was inactive. Moreover, the call in [7], in [8], in [9] and in assay [10] was inactive.

`C=C(C)C(=O)OCCC(F)(F)C(F)(F)C(F)(F)C(F)(F)C(F)(F)C(F)(F)F`: the result in assay [1], in [2], in assay [3], in assay [4], in assay [5] and in assay [6] was inactive. Moreover, the molecule was classed as inactive in assay [7], in [8], in assay [9] and in assay [10].

`NC(=O)N1C(=O)C(C(=O)c2cc(Cl)cs2)c2cc(F)c(Cl)cc21` (centres undefined): the molecule was called inactive in assay [1] and in assay [5]. The AC50 in assay [2] was 19.3 µM (active); in assay [3], 34.2 µM (active); in assay [4], 89.3 µM (active); in [6], 85.2 µM (active); in assay [7] it was 40.2 µM (active); in [8], 17.7 µM (active). Moreover, the half-maximal activity concentration (AC50) is 94.4 µM (active) in [9] and 38.7 µM (active) in [10].

For `C[C@@H]1C[C@H]2[C@@H]3CCC4=CC(=O)C=C[C@]4(C)[C@@]3(F)[C@@H](O)C[C@]2(C)[C@@]1(O)C(=O)COP(=O)(O)O`, the call in assay [1], in assay [2], in [3], in assay [4], in [5] and in assay [6] was inactive. Also, the outcome in assay [7], in assay [8], in assay [9] and in assay [10] was inactive.

As for `CC#C[C@]1(O)CC[C@H]2[C@@H]3CCC4=CC(=O)CCC4=C3[C@@H](c3ccc(N(C)C)cc3)C[C@@]21C`, the outcome in [1] and in assay [7] was inactive. The AC50 was 84.2 µM (active) in [2]; 57.4 µM (active) in assay [3]; 44.9 µM (active) in assay [4]; 3.49 µM (active) in assay [5]; 83.9 µM (active) in assay [6]; 11.3 µM (active) in assay [8]. The half-maximal activity concentration (AC50) in assay [9] was 20.4 µM (active); in [10], 77.2 µM (active).

As for `COCC(C)OCC(C)O` (centres undefined), the call in [1], in [2], in [3], in assay [4], in assay [5] and in assay [6] was inactive. Moreover, the outcome in assay [7], in assay [8], in assay [9] and in assay [10] was inactive.

`ClC1=C(Cl)C(Cl)(Cl)C(Cl)=C1Cl`: the result in [1], in assay [2], in [3], in assay [4], in assay [5] and in assay [6] was inactive. Besides, the molecule was classed as inactive in assay [7], in assay [8], in assay [9] and in [10].

In the case of `O=C(O)Cc1cc(I)c(Oc2cc(I)c(O)c(I)c2)c(I)c1`, the call in assay [1], in assay [4] and in assay [6] was inactive. Further, the AC50 in assay [2] is 56.2 µM (active); in assay [3], 52.4 µM (active); in [5] it was 56.4 µM (active); in [7], 55.3 µM (active); in assay [8], 56 µM (active); in assay [9], 59.1 µM (active). Also, the half-maximal activity concentration (AC50) in assay [10] was 61.5 µM (active).

For `CCCOC(=O)c1ccc(O)cc1`, the molecule was classed as inactive in [1], in assay [2], in assay [3], in [4], in assay [5] and in assay [6]. Further, the molecule was called inactive in assay [8], in [9] and in assay [10]. The half-maximal activity concentration (AC50) in assay [7] is 0.779 µM (active).

On to `Nc1cccc2c(N)cccc12`, for which the result in [1], in assay [3], in assay [4], in assay [5], in [6] and in [7] was inactive. The result in assay [9] and in assay [10] was inactive. Also, the AC50 is 9.92 µM (active) in assay [2] and 10.9 µM (active) in assay [8].

With `CC(C)(C)CC(C)(C)c1ccc(O)c(-n2nc3ccccc3n2)c1`, the result in [1], in assay [2], in [3], in [4], in assay [5] and in assay [6] was inactive. The call in assay [7] and in assay [9] was inactive. For the same molecule, the AC50 in [8] is 77.9 µM (active); in assay [10], 17.4 µM (active).

Turning to `CCCCCCCCOC(=O)CCCCCCCCC(=O)OCCCCCCCC`, the outcome in [1], in assay [2], in [3], in assay [4], in assay [5] and in assay [6] was inactive. In addition, the call in [7], in assay [8], in [9] and in [10] was inactive.

For `C#C[C@]1(O)CC[C@H]2[C@@H]3CCC4=CC(=O)CC[C@@H]4[C@H]3CC[C@@]21C`, the outcome in assay [1], in assay [2], in assay [4], in [5], in [6] and in assay [7] was inactive. Further, the call in assay [9] was inactive. For the same molecule, the AC50 in assay [3] was 15.9 µM (active); in [8] it was 0.0729 µM (active); in assay [10] it was 2.19 µM (active).

With `CC(=O)NC1(c2cccc(F)c2)CCN(CC[C@@]2(c3ccc(Cl)c(Cl)c3)CN(c3ccccc3)C(=O)CO2)CC1`, the outcome in [1], in assay [3], in assay [4], in assay [5], in assay [6] and in [7] was inactive. Besides, the result in [9] was inactive. Besides, the AC50 in [2] is 79.7 µM (active); in [8] it was 20.5 µM (active); in assay [10], 41.5 µM (active).
